Results taken from PubChem BioAssay (NCI).
Compounds without any hit were thinned out: in the full panel of roughly 83,000, 20% have a hit.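 The endpoint reported here, percent growth, reads 100 for growth as untreated, 0 for no net growth and -100 for all cells dead.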 A number with no mark means an inactive call. The source made the active and inactive calls. The calls were made as follows: active = growth percent below 10; inactive = the rest.

What follows are compounds tested on HL-60(TB) leukemia (assay: NCI-60 one-dose screen, 48 h (100 = growth as untreated, 0 = no growth, -100 = all killed)). Conditions: 10 µM unless noted.

| Structure (SMILES) | growth |
| --- | --- |
| COc1ccc2nc(NNC(=O)c3cnccn3)c3cccn3c2c1 | -27.1% (active) |
| O=c1c2cc(F)ccc2sc2c(NCCCNCCO)nc3ccccc3c12 | 6.49% (active) |
| NS(=O)(=O)c1ccc(CCN2C(=O)/C(=C\c3ccc(Cl)cc3)C=C2c2ccc(Oc3ccccc3)cc2)cc1 | 83.7% |
| C1C[S+]2CC[S+]1CC2 | 111% |
| COc1ccc2c(c1OC)O/C(=C\c1ncc([N+](=O)[O-])n1C)C2=O | -7.92% (active) |
| COC(=O)c1nc(-c2ccc(C)cc2)oc1S(=O)(=O)c1ccc(Cl)cc1 | 51.8% |
| CCOC(=O)n1cc(-c2nonc2-c2cn(C(=O)OCC)c3ccc(Br)cc23)c2ccccc21 | 93.9% |
| OC(COCc1ccccc1)COCc1ccccc1 | 91.8% |
| C=CCn1ccc(=O)nc1SC | 96.4% |
| COC(=O)Cc1cc(COC(C)=O)ccc1C | 84.8% |
| COC(=O)C1CC(=O)N(C(=O)Nc2ccc(Cl)cc2Cl)C1 (stereo unspecified) | 97.8% |
| O=C1Nc2c(ccc(Cl)c2Cl)/C1=C/c1cc(Br)c(O)c(Br)c1 | 33% |
| CCC(C)(C)C(=O)O[C@H]1C[C@@H](C)C=C2C=C[C@H](C)[C@H](CC[C@@H]3CC=CC(=O)O3)[C@H]21 | 5.76% (active) |
| CCCCOS(=O)(=O)c1ccccc1 | 111% |
| COc1ccc(C2=Nc3c(N)ncnc3NC(c3cccc(Nc4ccnc5cc(C(F)(F)F)ccc45)c3)C2)cc1 (stereo unspecified) | 42.7% |
| COc1ccc(-c2cnoc2-c2ccc(OC)cc2O)cc1 | 26.4% |
| O=C1/C(=C/c2ccc(Cl)c(Cl)c2)CN(C(=O)CCN2CCC(=NO)CC2)C/C1=C\c1ccc(Cl)c(Cl)c1 | -16% (active) |
| Nc1ccc(N(O)/C=C2\C=CC=CC2=O)cc1N | 73.2% |

| Structure (SMILES) | growth |
| --- | --- |
| COc1cc(C(O)C2C(=O)OCC2C2(c3ccc4c(c3)OCO4)SCCCS2)cc(OC)c1OC (stereo unspecified) | 91.8% |
| O=C(Nc1cccc(-c2nc3ccccc3[nH]2)c1)c1cccc(NC(=O)c2ccco2)c1 | 88.9% |
| CCOC(=O)c1ccccc1SC(C[N+](=O)[O-])c1ccccc1 (stereo unspecified) | 89.7% |
| CCCN1CCN(c2ccc3nc(-c4ccc5nc(-c6ccc(OCC)cc6)[nH]c5c4)[nH]c3c2)CC1 | 16.9% |
| O=C(c1ccccc1)N1N=C(c2ccc(-n3ccc(C(F)(F)F)n3)cc2)CC1c1ccc[nH]1 (stereo unspecified) | 93.3% |
| CCCCOC(=O)C1OC(Oc2ccc3c(C)cc(=O)oc3c2)[C@@H](OC(C)=O)C(OC(C)=O)C1OC(C)=O (stereo partly specified) | 102% |
| O=P(O)(O)OCC1OC(n2cnc3c(NCc4ccccc4)ncnc32)C(O)C1O (stereo unspecified) | 26.8% |
| COP(=O)(OC)/C(=N\NS(=O)(=O)c1ccc(C)cc1)c1ccccc1 | 100% |
| O=C(Nc1ccc(-n2cc(-c3ccncc3)c(-c3ccc(O)c(Cl)c3)n2)cc1)c1ccc(Cl)c(Cl)c1 | 14.7% |
| CCCCN(CCCC)C(=O)[C@H](CC)[C@@H]1CC[C@@H](C)[C@@H]([C@H](C)[C@@H](O)[C@@H](C)C(=O)[C@H](CC)C2O[C@]3(C=C[C@@H](O)[C@]4(CC[C@@](C)([C@H]5CC[C@](O)(CC)[C@H](C)O5)O4)O3)[C@H](C)C[C@@H]2C)O1 (stereo partly specified) | -40.8% (active) |
| CC1CCc2cc(F)cc3c(=O)c(C(=O)O)cn1c23 (stereo unspecified) | 107% |
| COc1ccc(C2CC(c3cc(OC)c(OC)c(OC)c3)=NN2)cc1 (stereo unspecified) | 60.1% |
| COc1cc2c(c(OC)c1OC)-c1ccc(N)c(=O)cc1[C@@H](NC(C)=O)CC2 | 3.69% (active) |
| COc1cc(-c2cn(-c3ccc(Cl)c(Cl)c3)c(=O)[nH]2)cc(OC)c1OC | 88.1% |
| C=C1c2c(Cl)ccc(O)c2C(O)=C2C(=O)[C@]3(O)C(O)=C(C(N)=O)C(=O)[C@@H](N(C)C)[C@@H]3[C@@H](O)[C@H]12 | -24.8% (active) |
| Cc1ccc(S(=O)(=O)n2cc(-c3csc(-c4cn(C)c5ncccc45)n3)c3ccccc32)cc1 | 61.9% |
| COc1cc(C=C2C(=O)NC(=S)NC2=O)cc(CN2CCCC2)c1O | 108% |
| C=C1C(=O)O[C@H]2[C@H]1CC/C(COC(=O)NCCCCCCCCNC(=O)OC/C1=C/CC[C@@]3(C)O[C@H]3[C@H]3OC(=O)C(=C)[C@@H]3CC1)=C\CC[C@@]1(C)O[C@@H]21 | -50.2% (active) |
